Screens from PubChem.
Many of the other results were omitted from the sample, so hits are more common in it than they were.
ST2 IL33 inh – blocks human ST2 binding to IL-33; 78,000 tested, 2.3% active; inhibition, % for hits at 17 µM; Q01638; AlphaLISA ST2-Fc/biotin-IL-33 interaction, 1 h; AID 1259354; in the data active means inhibition above about 30%
Target sequence (Q01638 whole entry, looked up): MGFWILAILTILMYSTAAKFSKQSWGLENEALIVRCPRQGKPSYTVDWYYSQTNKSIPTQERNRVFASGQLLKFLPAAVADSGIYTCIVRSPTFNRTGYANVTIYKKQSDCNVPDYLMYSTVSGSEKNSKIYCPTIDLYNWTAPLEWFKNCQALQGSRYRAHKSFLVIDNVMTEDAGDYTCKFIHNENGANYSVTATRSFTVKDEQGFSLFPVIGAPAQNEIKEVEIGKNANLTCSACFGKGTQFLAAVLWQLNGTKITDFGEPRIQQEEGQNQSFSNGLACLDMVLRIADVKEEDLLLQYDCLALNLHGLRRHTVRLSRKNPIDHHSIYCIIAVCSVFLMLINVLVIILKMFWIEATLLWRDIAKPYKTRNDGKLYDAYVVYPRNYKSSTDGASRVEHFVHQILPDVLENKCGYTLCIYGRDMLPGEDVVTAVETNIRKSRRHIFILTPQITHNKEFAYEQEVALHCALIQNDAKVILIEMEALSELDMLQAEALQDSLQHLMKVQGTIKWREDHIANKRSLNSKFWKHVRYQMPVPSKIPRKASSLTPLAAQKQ
The depositor's hits bear a star; i = inactive; ! = repeats disagree.

SMILES | ST2 IL33 inh
O=[N+]([O-])c1cc(Br)cc(C=Nc2ccc(Br)cc2)c1O | i
CC(C)(C)c1ccccc1OCC(O)CN1CCN(Cc2ccc3c(c2)OCO3)CC1 (stereo unspecified) | 97.0%*
CCOc1ccccc1NS(=O)(=O)c1ccc2c(c1)CCN2C(=O)C1CC1 | i
COc1cc(C2N(c3nccs3)C(=O)C3CCCN32)cc(OC)c1OC (stereo unspecified) | i
CCOc1ccc(-c2cc3cc(OC)c(OC)cc3c(CC)n2)cc1 | i
Cn1c(=O)c2nc(-c3ccc(C(C)(C)C)cc3)oc2c2ccccc21 | i
CCOc1ccc(-n2c(SCC(=O)NCC3CCCO3)nc3c(c2=O)SCC3)cc1 (stereo unspecified) | i
N=C1S/C(=C\c2ccc(O)cc2)C(=O)N1c1ccc(F)cc1 | i
COc1ccc(Cl)cc1NC(=O)Cc1c(C(=O)O)[nH]c2ccc(Cl)cc12 | i
COc1ccc(CN[C@H]2[C@H](O)[C@@H](N3CCN(C(C)=O)CC3)[C@@H]3OC[C@H]2O3)cc1 | i
CC(=O)c1ccc(N2CN=c3s/c(=C\c4cccc([N+](=O)[O-])c4)c(=O)n3C2)cc1 | i
COc1ccc(C2NC(=O)NC(C)=C2C(C)=O)cc1 (stereo unspecified) | i
O=C1NC(=O)/C(=C\c2cccc([N+](=O)[O-])c2)S1 | i
CS(=O)(=O)c1ccc(CN2C[C@H](O)C[C@H]2c2nc(-c3ccc(F)cc3)no2)cc1 | i
O=[N+]([O-])c1ccc(N=Cc2cc(Br)cc(I)c2O)cc1 | i
COc1ccc(C2C(C(N)=O)=C(C)Nc3nc(SCc4ccccc4F)nn32)cc1OC (stereo unspecified) | i
O=C(O)C1CC=C(Cl)CC1C(=O)NCC1OCCc2ccccc21 (stereo unspecified) | i
COc1ccc(NC(=O)C(Cc2ccccc2)N2C(=O)c3ccccc3C2=O)cc1 (stereo unspecified) | i
CN(C)CC1(O)CCCN(C(=O)c2sccc2Cl)CC1 (stereo unspecified) | i
CC(=O)Nc1ccc(S(=O)(=O)N2CCC(N(C)C(C)C)CC2)cc1 | i
COc1ccc(Br)cc1CN1CCN(c2ccccn2)CC1 | i
CC1CCc2c(sc(N=Cc3cccnc3)c2C#N)C1 (stereo unspecified) | 30.0%*
NCC1CCN(Cc2ccccc2Cn2cccn2)C1 (stereo unspecified) | i
COc1ccc(Cl)cc1N1C(=O)c2c(C)nc3ccccc3c2C1=O | 31.0%*
N#CC1CC(c2ccccc2)=NN1c1ccccc1 (stereo unspecified) | 96.0%*
SMILES | ST2 IL33 inh
Cc1nc2nc(CO)[nH]n2c(=O)c1Cc1ccccc1 | i
COc1ccccc1N1C(=N)S/C(=C/c2ccc(Br)c([N+](=O)[O-])c2)C1=O | i
N#C/C(=C/c1ccc(F)cc1)c1nc(-c2ccccc2)cs1 | 56.0%*
CCOC(=O)c1c(NC(C)=O)sc2c1CCN(Cc1ccccc1)C2 | i
Cc1ccc(/C=C2\C(=O)NN(c3ccc(Cl)c(Cl)c3)C2=O)s1 | i
N#Cc1cc([N+](=O)[O-])cnc1NCCO | i
Clc1ccc(-c2nc3cnccn3c2Nc2ccccc2)cc1 | i
CC(C)[C@H]1NC(=O)[C@@H]2[C@@H](NC(=O)NC3CCCCC3)CCN2C1=O | 43.0%*
CNc1ccc([N+](=O)[O-])cc1-n1cc2c(c1-c1ccccc1)c(=O)n(C)c(=O)n2C | i
C=CCS(=O)(=O)c1cccc([N+](=O)[O-])c1 | i
COC(=O)C1C(=O)C2=C(CC1C)NC(C)=C(C(=O)OC(C)C)C2c1ccc(OC)c(OC)c1 (stereo unspecified) | i
COc1ccc(/C=C/C(=O)NC2CCCN(C3Cc4ccccc4C3)C2)cc1 (stereo unspecified) | i
C(=Nc1cnc2ccccc2c1)c1c2n(c3ccccc13)CCCN2 | 30.0%*
Cc1ccc(NCC(O)COc2ccccc2)cc1C (stereo unspecified) | 35.0%*
COc1ccccc1NC(=O)NCCc1nc2cccnc2n1Cc1ccc(C)cc1 | i
O=C1NC(=Nc2ccccc2)S/C1=C/c1ccc(O)c(O)c1 | 35.0%*
c1ccc(N=c2scc(-c3ccccc3)n2CCN2CCOCC2)cc1 | i
O=C(NCCC1=CCCCC1)c1ccc(NC2=NC3CS(=O)(=O)CC3S2)cc1 (stereo unspecified) | i
CN(C)c1ccc(-c2nc3ccccc3o2)cc1 | i
O=C(CN1CCCC1)N1c2ccccc2Sc2ccc(C(F)(F)F)cc21 | i
CC1CC(C)CN(CCCNC(=O)c2cc3cc4ccc(Cl)cc4nc3o2)C1 (stereo unspecified) | i
CNC(=O)C1CCC(Cn2c(=O)c3sccc3n(CC(=O)Nc3ccc(C)c(C)c3)c2=O)CC1 (stereo unspecified) | i
O=S(=O)(NC[C@H]1O[C@@H](CO)[C@@H](O)[C@H]1N1CCCCC1)c1ccc(Cl)cc1 | i
Cc1ccc(-c2nc3ccccn3c2Nc2ccc3c(c2)OCCO3)o1 | 35.0%*
COc1cc(-c2ccc(F)c(CO)c2)nc(OC)n1 | i
SMILES | ST2 IL33 inh
Cc1nc2ccccc2c2c1C(=O)N(C(C)Cc1ccccc1)C2=O (stereo unspecified) | 34.0%*
O=C(O)CCCC(=O)Nc1ccc(C(=O)O)cc1 | i
Cc1ccc(N2C(=O)c3ccc(N)cc3C2=O)c(C)c1 | i
CC(C)OCCCNC(=O)CN1C(=O)/C(=C\c2ccc(C(F)(F)F)cc2)Sc2ccccc21 | i
Cc1ccc(C(=O)Nc2ccc(Nc3nc(C)cc(N(C)C)n3)cc2)cc1 | i
COc1ccc(Cn2cnc([N+](=O)[O-])c2)cc1Br | i
Cc1ccc(NS(=O)(=O)c2ccc3[nH]c(=O)c(=O)[nH]c3c2)c(Cl)c1 | 37.0%*
COc1ccc(C2SCC(C(=O)O)N2C(C)=O)cc1 (stereo unspecified) | i
O=[N+]([O-])c1ccc(N2CCN(S(=O)(=O)c3ccc(Cl)cc3)CC2)cc1 | 35.0%*
COc1ccc(/C=C2\SC(N3CCCC3)=NC2=O)cc1OC | i
CC(Oc1ccc(Cl)cc1Cl)C(=O)Nc1cccc([N+](=O)[O-])c1 (stereo unspecified) | 30.0%*
COc1ccc(N2CN=c3s/c(=C\c4cccc([N+](=O)[O-])c4)c(=O)n3C2)cc1 | 33.0%*
N#CC1=C(N)OC2=C(C(=O)CC(c3ccccc3)C2)C1c1ccccc1F (stereo unspecified) | i
COc1ccc(C2C(C(=O)Nc3ccccc3F)c3cc(OC)c(OC)cc3C(=O)N2C)cc1 (stereo unspecified) | i
O=C(Nc1ccccc1)c1cc([N+](=O)[O-])ccc1Cl | i
N#Cc1cc2c(nc1SCC(=O)Nc1cc(C(F)(F)F)ccc1Cl)CCC2 | i
COc1ccc(C2CC(c3ccc(Br)cc3)Nc3nc(N)nn32)cc1OC (stereo unspecified) | i
O=S(=O)(c1ccc(Br)cc1)N1CCN(Cc2ccccc2)CC1 | i
COc1ccc(/C=C2/c3cc(C)ccc3-c3ncccc32)cc1 | 31.0%*
COc1ccc(NC(=O)C(C)(C)Oc2ccc(Cl)cc2)cc1OC | i
Cc1ccc(NC2=CC(=NS(=O)(=O)c3cccs3)c3ccccc3C2=O)c(C)c1 | 89.0%*
COc1cc(C=Nc2c(C)n(C)n(-c3ccccc3)c2=O)c([N+](=O)[O-])cc1OC | i
CSc1oc(-c2ccc(C)cc2)nc1S(=O)(=O)c1ccc(C)cc1 | i
CCN(C)c1ccc(/C=C2/C(=O)NN(c3ccc(Cl)c(Cl)c3)C2=O)cc1 | i
O=C(c1cc(-c2ccc3c(c2)OCO3)on1)N1CCCCC1 | i
SMILES | ST2 IL33 inh
CCOC(=O)CNC(=O)c1cn(CC(C)C)c(=O)c2cc(OC)c(OC)cc12 | i
Cc1ccc(N2C(=O)c3cccnc3C2=O)cc1C | i
O=c1[nH]nc(CCc2ccccc2O)n1Cc1ccco1 | i
COc1ccccc1CNc1ccc2c(c1)ncn2C1CCCCC1 | 33.0%*
CS(=O)(=O)NCC(=O)NCc1cnn2ccccc12 | i
CCC(C)NC(=O)c1ccc(NC(=O)Cn2c(=O)oc3ccccc32)cc1 (stereo unspecified) | i
CCCCN(C)Cc1ccc([N+](=O)[O-])cc1 | i
